# Laboratory results taken from PubChem BioAssay (Tox21).
# Records with an inconclusive call do not appear. A call without a number means that no potency is given here. A structure can be active in one record and inactive in another. Activity calls are given as the source filed them. Unless noted, calls follow the shape of the dose curve; as a rule, active = well fitted curve in the direction sought with a large enough effect in the repeat runs; inconclusive = weak or mixed curves; inactive = no such curve, though single readings can be large; an effect the other way counts as inactive or inconclusive.
# Experiments:
# [1] = qHTS RealTime-Glo MT Cell Viability Assay in HEK293 cells - 0 hour (AID 1224880); conditions: RealTime-Glo luminescence; series mostly up to 76.8 µM; also: top concentration of the series differs between compounds; nearly all actives have a fitted effect of over 45% in size
# Summary of the method: (§1)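 HEK293 cells mixed with RealTime-Glo reagents (NanoLuc plus cell-permeant prosubstrate) at 600 cells/well, preincubated 5 h at 37 C/5% CO2, then given 23 nL compound in DMSO. Nonlytic luminescence from viable cells was read at 0, 8, 16, 24, 32 and 40 h.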
# [2] = A CellTox Green Cytotoxicity Assay to monitor cytotoxicity in HepG2 cells - 0 hour (AID 1224882); conditions: CellTox Green fluorescence; series mostly up to 76.8 µM; also: nearly all actives have a fitted effect of over 35% in size
# Summary of the method: (§2)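 HepG2 cells were seeded together with the CellTox Green dye at 600 cells/well, left 5 h at 37 C/5% CO2, then given compounds in DMSO. Fluorescence from dye bound to dead-cell DNA was read repeatedly over 40 h of treatment at 37 C.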
# [3] = A CellTox Green Cytotoxicity Assay to monitor cytotoxicity in HEK293 cells - 8 hour (AID 1224884); conditions: CellTox Green fluorescence; series mostly up to 76.8 µM; also: nearly all actives have a fitted effect of over 35% in size
# Summary of the method: (§3)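 HEK293 cells premixed with CellTox Green dye were seeded at 600 cells/well and left 5 h at 37 C/5% CO2 before pin transfer of 23 nL compound in DMSO. Fluorescence from dye bound to dead-cell DNA was read during 40 h treatment.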
# [4] = qHTS RealTime-Glo MT Cell Viability Assay in HEK293 cells - 24 hour (AID 1224886); conditions: RealTime-Glo luminescence; series mostly up to 76.8 µM; also: nearly all actives have a fitted effect of over 50% in size; also: potency is read from the fitted curve at half-maximal effect
# Summary of the method: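 Quantitative high-throughput screen of the Tox21 10K library in HEK293: cells and RealTime-Glo reagents plated together, compound added at 5 h, luminescence monitored through 40 h at 37 C.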
# [5] = A CellTox Green Cytotoxicity Assay to monitor cytotoxicity in HEK293 cells - 16 hour (AID 1224888); conditions: CellTox Green fluorescence; series mostly up to 76.8 µM; also: nearly all actives have a fitted effect of over 35% in size
# Summary of the method: as §3
# [6] = qHTS RealTime-Glo MT Cell Viability Assay in HepG2 cells - 0 hour (AID 1224889); conditions: RealTime-Glo luminescence; series mostly up to 76.8 µM; also: nearly all actives have a fitted effect of over 50% in size
# Summary of the method: (§4)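 Compound treatment began 5 h after plating HepG2 cells (600/well) with NanoLuc luciferase and prosubstrate. Plates stayed at 37 C for 40 h; luminescence was captured at six time points, 0 h through 40 h.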
# [7] = A CellTox Green Cytotoxicity Assay to monitor cytotoxicity in HepG2 cells - 8 hour (AID 1224890); conditions: CellTox Green fluorescence; series mostly up to 76.8 µM; also: nearly all actives have a fitted effect of over 45% in size
# Summary of the method: as §2
# [8] = qHTS assay to identify small molecule antagonists of the androgen receptor (AR) signaling pathway using the MDA cell line in the presence of 0.5 nM R1881 - cell viability counter screen (AID 1259242); conditions: MDA-kb2 viability, CellTiter-Fluor protease fluorescence, 16 h; series mostly up to 92.4 µM; also: nearly all actives have a fitted effect of over 45% in size; also: potency is read from the fitted curve at half-maximal effect
# Summary of the method: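 MDA-kb2 cells (human breast carcinoma, stably carrying MMTV-luciferase reporter) were exposed to compounds with 0.5 nM R1881 (final) for 16 hr at 37C, 0% CO2; viability then read as live-cell protease fluorescence (CellTiter-Fluor, 30 min) in the same wells.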
# [9] = molecular target: Estrogen receptor (Homo sapiens) (UniProt P03372); assay: qHTS assay to identify small molecule antagonists of the estrogen receptor alpha (ER-alpha) signaling pathway using the BG1 cell line in the presence of 0.1 nM 17-beta-estradiol (AID 1259244); conditions: VM7Luc4E2 (BG1) ERE-luciferase, antagonist mode, 0.1 nM E2, 22 h; series mostly up to 92.4 µM; also: nearly all actives have a fitted effect of over 50% in size
# Summary of the method: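 VM7Luc4E2 cells (endogenous full-length ER-alpha, stable 4xERE-luciferase) were grown 5 days in phenol red-free medium with charcoal-stripped FBS, then exposed 22 h at 37C to compounds plus 0.1 nM (final) 17beta-estradiol; ONE-Glo luminescence read-out.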
# [10] = qHTS assay to identify small molecule phospholipidosis (PLD) inducers (AID 1259344; active = well fitted curve in the direction sought with a large enough effect; an effect the other way counts as inactive or inconclusive); conditions: HepG2 phospholipidosis, LipidTOX Red imaging, 24 h; series mostly up to 38.3 µM
# Summary of the method: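 HepG2 cells grown on collagen I take up LipidTOX Red while exposed to compound for 24 h; after fixation they are imaged at 20x and pit metrics are extracted.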
# [11] = qHTS assay to identify small molecule HDAC inhibitors - cell viability counter screen (AID 1259365); conditions: HCT-116 viability, CellTiter-Glo ATP luminescence, 2 h; series mostly up to 92.4 µM; also: nearly all actives have a fitted effect of over 50% in size
# Summary of the method: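 CellTiter-Glo luminescence (30 min, room temperature) reported viability after a 2 h compound exposure at 37 C. Cells: wild-type HCT-116, 1,500 per well, seeded the night before.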
# [12] = qHTS assay to identify small molecule agonists of the sonic hedgehog signaling (Shh) pathway - cell viability counter screen (AID 1259366); conditions: NIH/3T3 Gli1-Luc viability, CellTiter-Fluor, 24 h; series mostly up to 92.4 µM; also: nearly all actives have a fitted effect of over 50% in size
# Summary of the method: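 Cytotoxicity counter screen: CellTiter-Fluor reagent added after 23 h compound exposure, then 1 h at 37C and fluorescence read. Cells were 3T3 Gli1-Luc, seeded 2,000 per well and dosed 4 h post-plating.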
# [13] = qHTS assay to identify small molecule antagonists of the sonic hedgehog signaling (Shh) pathway - cell viability counter screen (AID 1259367); conditions: NIH/3T3 Gli1-Luc viability, CellTiter-Fluor, 24 h; series mostly up to 92.4 µM; also: nearly all actives have a fitted effect of over 55% in size
# Summary of the method: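 After a 4 hr settling period, 3T3 Gli1-Luc cells were treated with DMSO-dissolved chemicals and conditioned medium, kept 24 hr at 37C in 5% CO2, and assayed for viability by CellTiter-Fluor fluorescence following 1 hr reagent incubation.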
# [14] = qHTS RealTime-Glo MT Cell Viability Assay in HepG2 cells - 16 hour (AID 1224885); conditions: RealTime-Glo luminescence; series mostly up to 76.8 µM; also: nearly all actives have a fitted effect of over 50% in size
# Summary of the method: as §4
# [15] = qHTS RealTime-Glo MT Cell Viability Assay in HEK293 cells - 8 hour (AID 1224887); conditions: RealTime-Glo luminescence; series mostly up to 76.8 µM
# Summary of the method: as §1
# [16] = qHTS assay to identify small molecule antagonists of the estrogen receptor alpha (ER-alpha) signaling pathway using the BG1 cell line in the presence of 0.1 nM 17-beta-estradiol - cell viability counter screen (AID 1259241); conditions: VM7Luc4E2 (BG1) viability, CellTiter-Fluor protease, 22 h, 0.1 nM estradiol agonist added; series mostly up to 92.4 µM; also: nearly all actives have a fitted effect of over 40% in size
# Summary of the method: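 Cytotoxicity counter-screen: live-cell protease activity measured by fluorescence (30 min reagent step) in the same wells. Cells were VM7Luc4E2 with endogenous ER-alpha and ERE-driven luciferase, treated 22 hr at 37C alongside 0.1 nM 17beta-estradiol final.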
# [17] = qHTS assay to identify small molecule HDAC inhibitors (AID 1259364); conditions: HCT-116 HDAC-Glo I/II luminescence, 2 h; series mostly up to 92.4 µM; also: top concentration of the series differs between compounds; nearly all actives have a fitted effect of over 45% in size
# Summary of the method: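 Wild-type HCT-116 cells were plated overnight, exposed to compounds for 2 h at 37 °C, then given HDAC-Glo class I/II luminogenic reagent for 30 min at room temperature before luminescence was read.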
# [18] = A CellTox Green Cytotoxicity Assay to monitor cytotoxicity in HepG2 cells - 32 hour (AID 1224883); conditions: CellTox Green fluorescence; series mostly up to 76.8 µM; also: nearly all actives have a fitted effect of over 50% in size; also: potency is read from the fitted curve at half-maximal effect
# Summary of the method: as §2
# [19] = molecular target: Androgen receptor (Homo sapiens) (UniProt P10275); assay: qHTS assay to identify small molecule antagonists of the androgen receptor (AR) signaling pathway using the MDA cell line in the presence of 0.5 nM R1881 (AID 1259243); conditions: MDA-kb2 MMTV-luciferase, R1881 0.5 nM, 16 h; series mostly up to 92.4 µM; also: nearly all actives have a fitted effect of over 50% in size; also: potency is read from the fitted curve at half-maximal effect
# Summary of the method: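 MDA-kb2 human breast carcinoma cells carrying an MMTV-luciferase reporter (AR- and GR-responsive) were plated, rested 5 hr at 37C, dosed with compounds, then stimulated with 0.5 nM R1881 (final) for 16 hr; luminescence was read after ONE-Glo.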
# Sequence of Estrogen receptor (Homo sapiens) (P03372 whole entry, looked up): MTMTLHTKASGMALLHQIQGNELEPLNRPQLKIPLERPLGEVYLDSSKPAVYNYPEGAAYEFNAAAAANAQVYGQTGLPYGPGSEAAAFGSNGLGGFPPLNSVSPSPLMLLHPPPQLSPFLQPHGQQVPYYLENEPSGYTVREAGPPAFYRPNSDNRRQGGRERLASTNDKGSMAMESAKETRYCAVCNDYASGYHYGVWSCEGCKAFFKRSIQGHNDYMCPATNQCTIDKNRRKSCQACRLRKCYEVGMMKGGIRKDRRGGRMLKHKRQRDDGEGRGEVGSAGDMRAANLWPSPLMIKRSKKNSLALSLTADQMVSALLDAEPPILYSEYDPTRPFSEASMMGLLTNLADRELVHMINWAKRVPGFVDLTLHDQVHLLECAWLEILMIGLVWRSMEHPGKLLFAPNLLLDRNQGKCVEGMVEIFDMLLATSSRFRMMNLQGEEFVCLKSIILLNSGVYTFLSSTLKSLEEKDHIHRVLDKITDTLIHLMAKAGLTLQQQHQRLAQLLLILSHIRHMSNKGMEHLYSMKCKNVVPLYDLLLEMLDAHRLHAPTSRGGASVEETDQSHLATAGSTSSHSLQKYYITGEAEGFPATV
# Sequence of Androgen receptor (Homo sapiens) (P10275 whole entry, looked up): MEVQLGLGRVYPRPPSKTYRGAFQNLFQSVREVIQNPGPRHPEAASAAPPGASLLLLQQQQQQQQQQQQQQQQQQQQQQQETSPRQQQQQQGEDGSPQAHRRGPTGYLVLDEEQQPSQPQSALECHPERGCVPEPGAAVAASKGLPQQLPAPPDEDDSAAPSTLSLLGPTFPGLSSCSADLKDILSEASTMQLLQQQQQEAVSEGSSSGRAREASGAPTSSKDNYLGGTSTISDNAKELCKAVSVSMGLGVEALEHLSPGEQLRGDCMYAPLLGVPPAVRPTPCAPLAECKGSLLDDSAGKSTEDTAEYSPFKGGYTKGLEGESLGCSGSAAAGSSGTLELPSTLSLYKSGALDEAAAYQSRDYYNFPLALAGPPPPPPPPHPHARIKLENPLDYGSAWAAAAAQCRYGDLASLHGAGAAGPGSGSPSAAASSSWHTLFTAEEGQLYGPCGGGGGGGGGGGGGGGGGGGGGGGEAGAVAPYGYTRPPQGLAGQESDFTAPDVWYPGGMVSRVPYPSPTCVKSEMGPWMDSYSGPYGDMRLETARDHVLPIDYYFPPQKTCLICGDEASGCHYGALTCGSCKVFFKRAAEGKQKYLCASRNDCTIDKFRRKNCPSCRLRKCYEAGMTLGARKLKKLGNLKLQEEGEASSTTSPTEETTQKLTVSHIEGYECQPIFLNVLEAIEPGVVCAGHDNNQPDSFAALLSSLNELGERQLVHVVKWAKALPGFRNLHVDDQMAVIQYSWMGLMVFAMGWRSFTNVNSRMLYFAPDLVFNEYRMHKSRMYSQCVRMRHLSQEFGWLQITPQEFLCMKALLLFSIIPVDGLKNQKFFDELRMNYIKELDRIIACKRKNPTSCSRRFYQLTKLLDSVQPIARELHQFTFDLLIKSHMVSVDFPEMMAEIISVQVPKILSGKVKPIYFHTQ
Compound,Potency [1],Potency [2],Potency [3],Potency [4],Potency [5],Potency [6],Potency [7],Potency [8],Potency [9],outcome [10],outcome [11],Potency [12],Potency [13],Potency [14],Potency [15],Potency [16],Potency [17],Potency [18],Potency [19]
NS(=O)(=O)c1cc(C(=O)O)c(NCc2ccco2)cc1Cl,inactive,inactive,inactive,inactive,inactive,inactive,inactive,inactive,inactive,inactive,inactive,inactive,inactive,,,,,,
Nc1ccc(C(=O)O)cc1,inactive,inactive,inactive,inactive,inactive,inactive,inactive,inactive,inactive,inactive,inactive,inactive,inactive,inactive,inactive,inactive,inactive,,
CC1(C)[C@@H]2CC[C@@]1(C)C(=O)C2,inactive,inactive,inactive,inactive,inactive,inactive,inactive,inactive,inactive,inactive,inactive,inactive,inactive,inactive,inactive,,,,
CCCC(O)C(CC)CO (centres undefined),inactive,inactive,inactive,inactive,inactive,inactive,inactive,inactive,inactive,inactive,inactive,inactive,inactive,,inactive,inactive,,,
c1ccc2[nH]ccc2c1,inactive,inactive,inactive,2.41 µM (active) and inactive,,inactive,inactive,9.53 µM (active) and inactive,,inactive,inactive,inactive,inactive,,inactive,,,3.83 µM (active) and inactive,2.39 µM (active) and inactive
